Experiments:
Assay in all cases: DAPPL (digital affinity profiling via proximity ligation, sequencing); 10 mM Tris-HCl pH 7.5, 50 mM NaCl, 1 mM DTT, 4% glycerol, room temperature, 30 min; GST-TFs on glutathione beads, 16-mer random dsDNA library, 0.1% formaldehyde crosslink after washing; high values mean tight binding
FLI1 = biological target: T1, FLI1 (Homo sapiens, UniProt Q01543 1-452); details: protein: recombinant; tags: N-terminal GST; dsDNA, one strand shown
T1 sequence: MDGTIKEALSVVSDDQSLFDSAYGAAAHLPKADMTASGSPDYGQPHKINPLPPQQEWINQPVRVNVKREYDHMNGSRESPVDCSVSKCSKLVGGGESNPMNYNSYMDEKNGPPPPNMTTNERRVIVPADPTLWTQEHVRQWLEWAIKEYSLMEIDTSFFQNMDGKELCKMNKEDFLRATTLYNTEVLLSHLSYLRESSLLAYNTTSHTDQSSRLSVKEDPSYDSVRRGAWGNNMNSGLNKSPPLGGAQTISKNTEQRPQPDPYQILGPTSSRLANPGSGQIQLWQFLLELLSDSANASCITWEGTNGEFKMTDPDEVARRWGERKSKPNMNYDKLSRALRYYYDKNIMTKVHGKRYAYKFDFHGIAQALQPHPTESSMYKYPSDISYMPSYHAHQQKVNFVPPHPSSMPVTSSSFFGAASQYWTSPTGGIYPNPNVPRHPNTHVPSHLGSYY
How it was run: (§1)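 Pools of DNA-barcoded human transcription factors, expressed in yeast as GST fusions on glutathione beads and combined with a tag-only sample, were incubated with 200 nmole of a 16-mer random double-stranded DNA library. Incubation took 30 min at room temperature in Tris/NaCl/DTT/glycerol buffer and was followed by washing, 0.1% formaldehyde crosslinking, proximity ligation (BsaI/T4 ligase, 1 h, 37 °C), PCR amplification and sequencing on an Illumina NextSeq500. Binding signal is the ratio of a hexamer's read frequency for a factor to its frequency for the tag-only sample.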

ELK1 = biological target: T2, ELK1 (Homo sapiens, UniProt P19419 1-428); details: protein: recombinant; tags: N-terminal GST; dsDNA, one strand shown
T2 sequence: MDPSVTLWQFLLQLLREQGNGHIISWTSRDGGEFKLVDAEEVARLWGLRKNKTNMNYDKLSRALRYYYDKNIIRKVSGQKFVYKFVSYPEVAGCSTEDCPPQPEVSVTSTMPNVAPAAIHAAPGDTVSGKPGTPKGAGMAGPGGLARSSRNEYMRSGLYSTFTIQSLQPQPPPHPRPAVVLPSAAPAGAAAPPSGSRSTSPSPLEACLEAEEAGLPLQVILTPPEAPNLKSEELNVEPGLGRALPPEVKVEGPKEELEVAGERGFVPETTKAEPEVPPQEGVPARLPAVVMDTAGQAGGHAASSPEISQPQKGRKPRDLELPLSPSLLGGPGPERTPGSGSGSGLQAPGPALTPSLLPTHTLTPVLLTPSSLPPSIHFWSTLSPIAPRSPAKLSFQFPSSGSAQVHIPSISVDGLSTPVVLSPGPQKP
How it was run: as §1

GABPA = biological target: T3, GABPA (Homo sapiens, UniProt Q06546 1-454); details: protein: recombinant; tags: N-terminal GST; dsDNA, one strand shown
T3 sequence: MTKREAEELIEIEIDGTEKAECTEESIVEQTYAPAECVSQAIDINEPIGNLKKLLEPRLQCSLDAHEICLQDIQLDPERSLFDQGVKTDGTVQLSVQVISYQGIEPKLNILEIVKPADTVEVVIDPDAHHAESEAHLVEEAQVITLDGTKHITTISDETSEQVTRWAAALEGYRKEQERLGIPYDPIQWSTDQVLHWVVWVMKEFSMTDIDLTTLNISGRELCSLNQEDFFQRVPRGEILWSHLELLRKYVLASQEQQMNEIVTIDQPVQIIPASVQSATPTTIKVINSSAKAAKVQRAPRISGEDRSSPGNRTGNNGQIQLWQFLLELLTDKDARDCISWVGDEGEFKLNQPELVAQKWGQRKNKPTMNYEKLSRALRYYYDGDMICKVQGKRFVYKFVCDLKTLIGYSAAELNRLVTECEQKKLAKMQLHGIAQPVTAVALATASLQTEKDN
How it was run: as §1

ERG = biological target: T4, ERG (Homo sapiens, UniProt P11308 1-479); details: protein: recombinant; tags: N-terminal GST; dsDNA, one strand shown
T4 sequence: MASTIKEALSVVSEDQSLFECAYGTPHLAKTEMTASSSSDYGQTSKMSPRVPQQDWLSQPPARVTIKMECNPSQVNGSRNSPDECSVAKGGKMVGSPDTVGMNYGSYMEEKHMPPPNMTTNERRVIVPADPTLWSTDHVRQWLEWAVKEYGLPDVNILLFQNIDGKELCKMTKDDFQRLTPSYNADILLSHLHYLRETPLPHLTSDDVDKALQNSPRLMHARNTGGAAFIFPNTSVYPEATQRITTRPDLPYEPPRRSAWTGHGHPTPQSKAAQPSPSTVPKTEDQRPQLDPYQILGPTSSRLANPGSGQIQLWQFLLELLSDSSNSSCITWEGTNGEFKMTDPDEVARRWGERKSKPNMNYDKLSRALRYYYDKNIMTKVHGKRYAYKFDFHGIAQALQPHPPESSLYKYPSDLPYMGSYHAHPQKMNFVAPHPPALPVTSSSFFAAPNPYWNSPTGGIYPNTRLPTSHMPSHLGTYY
How it was run: as §1

ELF1 = ELF1 (Homo sapiens, UniProt P32519 1-619); details: protein: recombinant; tags: N-terminal GST; dsDNA, one strand shown
How it was run: as §1

EHF = biological target: T5, EHF (Homo sapiens, UniProt Q9NZC4 1-300); details: protein: recombinant; tags: N-terminal GST; dsDNA, one strand shown
T5 sequence: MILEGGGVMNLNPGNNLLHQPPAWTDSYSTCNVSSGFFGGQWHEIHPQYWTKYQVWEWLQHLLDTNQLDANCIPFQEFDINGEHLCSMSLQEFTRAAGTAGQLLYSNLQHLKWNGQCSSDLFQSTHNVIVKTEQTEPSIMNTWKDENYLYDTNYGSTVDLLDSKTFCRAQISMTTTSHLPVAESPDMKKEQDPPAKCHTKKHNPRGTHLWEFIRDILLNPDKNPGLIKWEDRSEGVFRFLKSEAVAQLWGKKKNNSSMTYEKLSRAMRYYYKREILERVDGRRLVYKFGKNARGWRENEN
How it was run: as §1

SPI1 = SPI1 (Homo sapiens, UniProt P17947 1-270); details: protein: recombinant; tags: N-terminal GST; dsDNA, one strand shown
How it was run: as §1

SPIB = SPIB (Homo sapiens, UniProt Q01892 1-262); details: protein: recombinant; tags: N-terminal GST; dsDNA, one strand shown
How it was run: as §1

ELK3 = biological target: T6, ELK3 (Homo sapiens, UniProt P41970 1-407); details: protein: recombinant; tags: N-terminal GST; dsDNA, one strand shown
T6 sequence: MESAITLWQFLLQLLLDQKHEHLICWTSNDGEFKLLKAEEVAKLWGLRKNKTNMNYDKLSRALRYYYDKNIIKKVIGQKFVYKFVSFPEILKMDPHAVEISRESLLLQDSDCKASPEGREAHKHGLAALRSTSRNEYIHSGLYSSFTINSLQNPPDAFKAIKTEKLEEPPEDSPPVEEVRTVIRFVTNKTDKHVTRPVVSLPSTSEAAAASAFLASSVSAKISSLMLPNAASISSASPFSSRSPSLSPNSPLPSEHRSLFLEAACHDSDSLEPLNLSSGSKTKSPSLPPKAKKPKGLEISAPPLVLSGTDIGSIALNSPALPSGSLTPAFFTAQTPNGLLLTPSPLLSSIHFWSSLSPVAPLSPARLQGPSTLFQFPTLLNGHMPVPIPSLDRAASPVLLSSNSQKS
How it was run: as §1

FEV = biological target: T7, FEV (Homo sapiens, UniProt Q99581 1-238); details: protein: recombinant; tags: N-terminal GST; dsDNA, one strand shown
T7 sequence: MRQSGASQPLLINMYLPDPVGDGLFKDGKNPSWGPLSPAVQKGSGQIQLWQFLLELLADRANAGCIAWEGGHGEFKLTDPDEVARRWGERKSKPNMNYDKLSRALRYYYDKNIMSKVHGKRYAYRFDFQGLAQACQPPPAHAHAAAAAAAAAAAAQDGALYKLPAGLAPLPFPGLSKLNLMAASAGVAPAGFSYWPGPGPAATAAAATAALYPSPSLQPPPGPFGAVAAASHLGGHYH
How it was run: as §1

ETV5 = ETV5 (Homo sapiens, UniProt P41161 1-510); details: protein: recombinant; tags: N-terminal GST; dsDNA, one strand shown
How it was run: as §1

HSF1 = HSF1 (Homo sapiens, UniProt Q00613 1-529); details: protein: recombinant; tags: N-terminal GST; chain copies: 3; dsDNA, one strand shown
How it was run: as §1

SPIC = biological target: T8, SPIC (Homo sapiens, UniProt Q8N5J4 1-248); details: protein: recombinant; tags: N-terminal GST; dsDNA, one strand shown
T8 sequence: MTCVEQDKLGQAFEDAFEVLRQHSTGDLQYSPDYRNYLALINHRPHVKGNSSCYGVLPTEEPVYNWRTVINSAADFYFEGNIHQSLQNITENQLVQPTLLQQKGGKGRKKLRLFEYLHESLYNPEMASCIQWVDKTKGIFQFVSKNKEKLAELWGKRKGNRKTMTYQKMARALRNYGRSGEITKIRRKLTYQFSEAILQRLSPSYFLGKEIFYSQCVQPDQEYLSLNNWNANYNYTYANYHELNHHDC
How it was run: as §1

ELF4 = ELF4 (Homo sapiens, UniProt Q99607 1-663); details: protein: recombinant; tags: N-terminal GST; dsDNA, one strand shown
How it was run: as §1

ELK4 = biological target: T9, ELK4 (Homo sapiens, UniProt P28324-2 1-405); details: protein: recombinant; tags: N-terminal GST; dsDNA, one strand shown
T9 sequence: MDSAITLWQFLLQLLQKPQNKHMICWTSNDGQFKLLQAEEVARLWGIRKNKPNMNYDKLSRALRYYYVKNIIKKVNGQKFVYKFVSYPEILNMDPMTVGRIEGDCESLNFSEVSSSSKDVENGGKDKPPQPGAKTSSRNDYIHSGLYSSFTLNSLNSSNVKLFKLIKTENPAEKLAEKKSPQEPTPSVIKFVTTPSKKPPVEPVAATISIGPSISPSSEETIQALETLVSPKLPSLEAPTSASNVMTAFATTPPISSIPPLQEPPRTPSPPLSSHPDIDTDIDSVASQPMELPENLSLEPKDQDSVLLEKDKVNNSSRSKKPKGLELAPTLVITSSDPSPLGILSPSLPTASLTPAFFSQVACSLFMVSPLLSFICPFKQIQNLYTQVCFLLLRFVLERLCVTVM
How it was run: as §1

ETV2 = biological target: T10, ETV2 (Homo sapiens, UniProt O00321 1-342); details: protein: recombinant; tags: N-terminal GST; dsDNA, one strand shown
T10 sequence: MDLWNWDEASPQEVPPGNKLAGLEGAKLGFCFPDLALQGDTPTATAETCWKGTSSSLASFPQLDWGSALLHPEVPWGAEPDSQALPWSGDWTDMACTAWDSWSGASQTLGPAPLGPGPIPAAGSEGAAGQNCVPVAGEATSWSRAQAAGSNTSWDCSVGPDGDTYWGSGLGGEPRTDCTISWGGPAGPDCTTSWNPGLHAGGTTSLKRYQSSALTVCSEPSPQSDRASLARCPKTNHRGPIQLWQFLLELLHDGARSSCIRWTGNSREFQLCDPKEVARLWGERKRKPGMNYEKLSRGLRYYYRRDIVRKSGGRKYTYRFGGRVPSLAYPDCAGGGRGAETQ
How it was run: as §1

ELF3 = biological target: T11, ELF3 (Homo sapiens, UniProt P78545 1-371); details: protein: recombinant; tags: N-terminal GST; dsDNA, one strand shown
T11 sequence: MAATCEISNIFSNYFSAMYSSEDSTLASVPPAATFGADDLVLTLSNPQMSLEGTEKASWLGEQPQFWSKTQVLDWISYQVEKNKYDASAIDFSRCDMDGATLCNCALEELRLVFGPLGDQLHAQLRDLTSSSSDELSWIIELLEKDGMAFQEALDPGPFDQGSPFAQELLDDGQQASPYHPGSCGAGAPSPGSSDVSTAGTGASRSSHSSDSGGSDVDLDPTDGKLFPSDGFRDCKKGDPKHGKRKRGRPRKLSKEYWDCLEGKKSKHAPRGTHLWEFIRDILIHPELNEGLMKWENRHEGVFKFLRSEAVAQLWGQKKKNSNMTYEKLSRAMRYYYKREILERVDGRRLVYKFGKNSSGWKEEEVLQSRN
How it was run: as §1

CRX = CRX (Homo sapiens, UniProt O43186 1-299); details: protein: recombinant; tags: N-terminal GST; dsDNA, one strand shown
How it was run: as §1

ETV1 = ETV1 (Homo sapiens, UniProt P50549 1-477); details: protein: recombinant; tags: N-terminal GST; dsDNA, one strand shown
How it was run: as §1

ELF1, sequence (P32519 whole entry): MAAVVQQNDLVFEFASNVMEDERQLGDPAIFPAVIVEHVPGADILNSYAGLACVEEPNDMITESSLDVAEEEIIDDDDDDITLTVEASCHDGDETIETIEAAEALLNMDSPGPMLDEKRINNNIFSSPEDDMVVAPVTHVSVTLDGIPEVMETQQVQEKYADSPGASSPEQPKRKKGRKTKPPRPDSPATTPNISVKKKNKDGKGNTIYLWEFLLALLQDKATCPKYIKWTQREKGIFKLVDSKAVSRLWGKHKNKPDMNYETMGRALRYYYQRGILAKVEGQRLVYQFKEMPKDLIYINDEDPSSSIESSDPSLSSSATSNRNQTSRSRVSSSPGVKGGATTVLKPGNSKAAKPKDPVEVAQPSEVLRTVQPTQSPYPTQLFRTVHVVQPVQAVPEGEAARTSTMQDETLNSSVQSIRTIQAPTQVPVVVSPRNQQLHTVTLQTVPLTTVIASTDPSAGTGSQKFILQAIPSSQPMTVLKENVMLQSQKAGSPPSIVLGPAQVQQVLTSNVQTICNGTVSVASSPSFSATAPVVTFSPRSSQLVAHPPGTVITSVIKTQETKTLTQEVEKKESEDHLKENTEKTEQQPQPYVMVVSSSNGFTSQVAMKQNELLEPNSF
ETV1, sequence (P50549 whole entry): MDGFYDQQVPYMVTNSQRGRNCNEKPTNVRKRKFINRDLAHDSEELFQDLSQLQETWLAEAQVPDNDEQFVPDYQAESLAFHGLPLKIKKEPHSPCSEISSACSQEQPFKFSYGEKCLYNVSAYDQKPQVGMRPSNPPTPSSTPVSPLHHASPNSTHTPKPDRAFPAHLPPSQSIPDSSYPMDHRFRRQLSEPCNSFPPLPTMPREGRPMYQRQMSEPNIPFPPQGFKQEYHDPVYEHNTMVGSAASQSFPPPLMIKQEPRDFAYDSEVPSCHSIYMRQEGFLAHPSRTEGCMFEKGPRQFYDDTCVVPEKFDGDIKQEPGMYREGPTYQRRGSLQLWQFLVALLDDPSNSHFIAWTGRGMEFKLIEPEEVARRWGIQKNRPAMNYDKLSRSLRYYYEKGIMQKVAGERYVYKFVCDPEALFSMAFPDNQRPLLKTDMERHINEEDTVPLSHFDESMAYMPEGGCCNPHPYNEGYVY
HSF1, sequence (Q00613 whole entry): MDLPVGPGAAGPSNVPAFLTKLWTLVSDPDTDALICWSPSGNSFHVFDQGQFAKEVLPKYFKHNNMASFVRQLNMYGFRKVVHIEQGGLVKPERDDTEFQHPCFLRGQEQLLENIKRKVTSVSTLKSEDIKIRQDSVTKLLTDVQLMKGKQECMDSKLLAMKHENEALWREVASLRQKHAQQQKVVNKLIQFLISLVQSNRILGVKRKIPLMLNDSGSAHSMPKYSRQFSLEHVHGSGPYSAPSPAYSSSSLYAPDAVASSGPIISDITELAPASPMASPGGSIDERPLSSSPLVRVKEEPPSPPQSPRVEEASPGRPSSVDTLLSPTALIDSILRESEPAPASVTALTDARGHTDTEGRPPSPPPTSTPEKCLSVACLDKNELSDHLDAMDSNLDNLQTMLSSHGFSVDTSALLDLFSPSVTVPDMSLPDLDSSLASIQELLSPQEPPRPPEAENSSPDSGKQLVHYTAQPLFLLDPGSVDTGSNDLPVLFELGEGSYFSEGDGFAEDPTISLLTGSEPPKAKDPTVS
CRX, sequence (O43186 whole entry): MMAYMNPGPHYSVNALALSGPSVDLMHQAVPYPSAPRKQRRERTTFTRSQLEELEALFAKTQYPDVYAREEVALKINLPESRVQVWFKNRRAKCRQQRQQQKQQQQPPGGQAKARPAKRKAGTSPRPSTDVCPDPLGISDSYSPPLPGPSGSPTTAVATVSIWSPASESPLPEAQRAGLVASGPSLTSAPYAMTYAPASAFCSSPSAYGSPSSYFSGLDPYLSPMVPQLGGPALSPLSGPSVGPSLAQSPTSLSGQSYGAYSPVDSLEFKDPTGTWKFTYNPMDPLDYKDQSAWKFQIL
ELF4, sequence (Q99607 whole entry): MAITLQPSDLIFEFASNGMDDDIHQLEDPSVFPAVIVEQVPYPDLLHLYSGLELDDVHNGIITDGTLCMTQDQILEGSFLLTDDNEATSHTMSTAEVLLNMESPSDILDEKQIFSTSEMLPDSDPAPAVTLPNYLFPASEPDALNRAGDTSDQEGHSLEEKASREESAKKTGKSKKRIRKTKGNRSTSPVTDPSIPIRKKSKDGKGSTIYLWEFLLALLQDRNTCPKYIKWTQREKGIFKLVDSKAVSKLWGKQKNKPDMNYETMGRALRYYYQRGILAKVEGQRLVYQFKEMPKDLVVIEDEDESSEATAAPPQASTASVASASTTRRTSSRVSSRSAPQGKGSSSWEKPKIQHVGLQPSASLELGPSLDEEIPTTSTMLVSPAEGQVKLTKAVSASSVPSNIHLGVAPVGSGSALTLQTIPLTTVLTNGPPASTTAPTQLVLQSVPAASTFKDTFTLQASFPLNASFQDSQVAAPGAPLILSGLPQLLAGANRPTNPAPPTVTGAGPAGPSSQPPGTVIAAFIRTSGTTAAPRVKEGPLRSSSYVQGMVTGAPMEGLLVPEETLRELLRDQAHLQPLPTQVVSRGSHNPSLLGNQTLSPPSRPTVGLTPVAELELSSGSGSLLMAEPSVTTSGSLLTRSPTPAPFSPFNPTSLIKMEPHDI
SPIB, sequence (Q01892 whole entry): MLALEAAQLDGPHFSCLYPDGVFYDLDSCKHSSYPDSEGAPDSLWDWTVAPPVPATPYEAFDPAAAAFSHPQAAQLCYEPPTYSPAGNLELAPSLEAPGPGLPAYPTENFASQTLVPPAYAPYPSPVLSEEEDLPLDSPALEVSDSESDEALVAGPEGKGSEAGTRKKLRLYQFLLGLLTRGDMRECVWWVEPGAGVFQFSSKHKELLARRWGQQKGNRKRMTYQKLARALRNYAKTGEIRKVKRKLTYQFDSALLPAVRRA
ETV5, sequence (P41161 whole entry): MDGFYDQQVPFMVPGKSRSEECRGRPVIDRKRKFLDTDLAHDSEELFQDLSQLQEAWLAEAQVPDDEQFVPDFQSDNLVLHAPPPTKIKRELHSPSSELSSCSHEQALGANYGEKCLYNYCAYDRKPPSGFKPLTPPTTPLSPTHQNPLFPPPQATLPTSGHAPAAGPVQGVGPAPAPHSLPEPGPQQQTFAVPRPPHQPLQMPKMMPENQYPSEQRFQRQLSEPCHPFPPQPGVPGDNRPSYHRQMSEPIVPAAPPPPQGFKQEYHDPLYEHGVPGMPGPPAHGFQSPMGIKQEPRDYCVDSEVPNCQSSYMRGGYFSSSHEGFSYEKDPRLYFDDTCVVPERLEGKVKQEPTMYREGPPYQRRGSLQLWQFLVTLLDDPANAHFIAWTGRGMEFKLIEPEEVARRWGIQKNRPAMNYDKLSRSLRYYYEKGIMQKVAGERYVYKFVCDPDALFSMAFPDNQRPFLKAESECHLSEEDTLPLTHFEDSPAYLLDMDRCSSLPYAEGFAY

For AAGATA, the binding signal (FLI1) was 1.07 fold enrichment (6-mer frequency, TF over GST control), the binding signal (ELK1) was 1.15 fold enrichment (6-mer frequency, TF over GST control) and the binding signal (GABPA) was 1.14 fold enrichment (6-mer frequency, TF over GST control). For the same sequence, the binding signal (ERG) was 1.17 fold enrichment (6-mer frequency, TF over GST control), the binding signal (ELF1) was 1.14 fold enrichment (6-mer frequency, TF over GST control) and the binding signal (EHF) was 1.18 fold enrichment (6-mer frequency, TF over GST control). For the same sequence, the binding signal (SPI1) was 1.08 fold enrichment (6-mer frequency, TF over GST control), the binding signal (SPIB) was 1.12 fold enrichment (6-mer frequency, TF over GST control) and the binding signal (ELK3) was 1.23 fold enrichment (6-mer frequency, TF over GST control). The binding signal (FEV) was 1.08 fold enrichment (6-mer frequency, TF over GST control), the binding signal (ETV5) was 1.14 fold enrichment (6-mer frequency, TF over GST control) and the binding signal (HSF1) was 1.33 fold enrichment (6-mer frequency, TF over GST control). For the same sequence, the binding signal (SPIC) was 1.06 fold enrichment (6-mer frequency, TF over GST control), the binding signal (ELF4) was 1.16 fold enrichment (6-mer frequency, TF over GST control) and the binding signal (ELK4) was 1.12 fold enrichment (6-mer frequency, TF over GST control). For the same sequence, the binding signal (ETV2) was 1.16 fold enrichment (6-mer frequency, TF over GST control), the binding signal (ELF3) was 1.03 fold enrichment (6-mer frequency, TF over GST control) and the binding signal (CRX) was 1.53 fold enrichment (6-mer frequency, TF over GST control). For the same sequence, the binding signal (ETV1) was 1.2 fold enrichment (6-mer frequency, TF over GST control).

From publication PMC7862700, “An all-to-all approach to the identification of sequence-specific readers for epigenetic DNA modifications on cytosine”
